# This is a sample that favours compounds with a hit; in the whole collection about 11% have one here.
# Coupling enz = counter-screen for Giardia aldolase inhibitors: coupling enzyme system; coupling enzyme system counterscreen, AmpLite Red fluorescence; activity change, negative = inhibition, % at 58.2 µM, hits read low; 290,000 tested, 0.67% active; AID 2472; in the data active = activity change below about -30%
#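 Final compound at 57.5 uM, incubated 10 min at RT with coupling enzyme reagent (glyceraldehyde-3-phosphate), then 20 min with substrate and AmpLite Red detection. Fluorescence read at 525/598 nm; tests interference with the coupling assay, not aldolase inhibition.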
# Sfp PPTase inh = Sfp phosphopantetheinyl transferase inhibition; Q9F4F7; Potency, µM, without a hit: largest response in the series, negative = inhibition, most hits filed as inhibitors; 310,000 tested, 3.5% active; Biochemical Sfp PPTase activity, qHTS; AID 1490;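 also: the enzyme is Sfp with the accession as filed and its product quenches rhodamine fluorescence; potency is read from the fitted curve at half-maximal effect; 0% = enzyme reaction without inhibitor and -100% = no enzyme wells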
#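 Compounds were incubated with enzyme (final 15 nM) for 15 min at room temperature before substrate addition started the reaction. Fluorescence at 525 nm excitation, 598 nm emission was recorded immediately and after 30 minutes.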
# Tau fibril ThT = inhibitors of human tau fibril formation, thioflavin T binding | Potency, µM (highest dose often 57.4 µM), for inactives: at the top dose activity, negative = inhibition, usual class: inhibitors | P10636 | recombinant tau K18 P301L, heparin-induced fibrillization, ThT fluorescence | 270,000 tested, 2.1% active; also: potency is read from the fitted curve at half-maximal effect; nearly all actives have a fitted effect of over 55% in size
# Target sequence (P10636 561-689 P618L limits assumed): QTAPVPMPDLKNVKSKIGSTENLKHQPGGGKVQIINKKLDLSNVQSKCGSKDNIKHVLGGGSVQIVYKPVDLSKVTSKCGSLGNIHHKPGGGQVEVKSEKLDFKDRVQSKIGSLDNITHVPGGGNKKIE
#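 In this qHTS, human K18 P301L tau is incubated with compound and heparin for 6 hr at 37 C, and Thioflavin T fluorescence then reports fibril load.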
# G9a block = blocks human histone lysine methyltransferase G9a; Q96KQ7; G9a H3K9 monomethylation, AlphaScreen, 2 h; Potency, µM (series often up to 102 µM), for the others: top-dose activity, negative = inhibition, usual class: inhibitors; 350,000 tested, 8.8% active; AID 504332; also: potency is read from the fitted curve at half-maximal effect; nearly all actives have a fitted effect of over 75% in size
# Target sequence (Q96KQ7 913-1193 limits assumed): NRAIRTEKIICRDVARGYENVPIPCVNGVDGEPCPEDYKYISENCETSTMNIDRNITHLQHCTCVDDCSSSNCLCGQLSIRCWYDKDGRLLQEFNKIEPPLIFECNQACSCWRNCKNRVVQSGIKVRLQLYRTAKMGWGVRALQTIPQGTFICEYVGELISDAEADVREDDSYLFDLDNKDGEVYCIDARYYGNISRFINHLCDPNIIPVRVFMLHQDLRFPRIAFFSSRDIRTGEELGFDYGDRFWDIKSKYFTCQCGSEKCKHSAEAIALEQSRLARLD
#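 AlphaScreen read-out: biotin-H3K9 peptide (500 nM) methylation by 20 nM enzyme with 20 uM SAM, 2 h at room temperature after 15 min compound preincubation; anti-monomethyl H3K9 antibody plus donor/acceptor beads, 10 min dark.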
# Tau fluor counter = counter-screen for tau fibril formation inhibitors. Potency, µM (highest dose often 57.7 µM), for the others: at the top dose activity change, negative = decrease. 280,000 tested, 0.93% active. tau K18 P301L Alexa594 fluorescence, heparin fibrillization; also: potency is read from the fitted curve at half-maximal effect; nearly all actives have a fitted effect of over 55% in size
#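 Human tau K18 P301L (15 uM unlabeled, 0.24 uM Alexa 594-labeled) in 100 mM sodium acetate pH 7 with 20 uM heparin, 6 hr at 37 C. ThT 30 uM added, 1 hr ambient; Alexa 594 FP and total fluorescence read at 555/632 nm.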
# Tau fibril FP = tau fibrillization inhibition (FP). 280,000 tested, 0.39% active. Potency, µM (top dose mostly 57.7 µM), for the others: top-dose activity, negative = inhibition, most hits filed as inhibitors. K18 P301L tau heparin fibrillization, Alexa594 FP, 6 h; also: potency is read from the fitted curve at half-maximal effect; nearly all actives have a fitted effect of over 55% in size
#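 K18 P301L tau (15 uM unlabeled/0.24 uM Alexa 594-labeled, final) + compound + heparin 20 uM final; 100 mM NaOAc pH 7; 6 hr 37 C; ThT 30 uM final added, 1 hr RT; FP ex 555/em 632 nm.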
# Numbers without * were called inactive; ? = inconclusive; · = no result shown; ! = repeats disagree; [ ] = remark or other dose. Unless noted, calls follow the shape of the dose curve; as a rule, active = well fitted curve in the direction sought with a large enough effect; inconclusive = small, poorly fitted or top-dose-only effect, or another doubt; inactive = no such curve, though single readings can be large; an effect the other way counts as inactive or inconclusive. Unless noted, % is scaled to controls: 0 for no effect and ±100 for the full control effect.
SMILES,Coupling enz,Sfp PPTase inh,Tau fibril ThT,G9a block,Tau fluor counter,Tau fibril FP
CC(=O)OO,·,15%,·,26%[59 µM],·,·
c1cncc(CNc2cc(-c3ccc4c(c3)OCO4)ncn2)c1,5,?,-16%,·,-21%,-1%
CCN1C(=O)NC(=O)/C(=C\c2ccc(N3CCOCC3)cc2OC)C1=O,0,-6%,?,0%,-3%,-4%
CCC1CN2CCC1CC2C(O)c1ccnc2ccccc12 (configuration not stated),10,4%,2%,·,-4%,0%
Cn1c(N)c(Sc2ccccc2[N+](=O)[O-])c(=O)n(C)c1=O,-3,-13%,·,45µM*,·,·
O=C(CN1CCCCC1)c1ccccc1Cl,0,-18%,?,1.6µM*,6%,-7%
OC[C@H]1O[C@@H](n2cnc3cc(Cl)c(Cl)cc32)[C@H](O)[C@H]1O,-2,11%,0%,?,0%,-3%
CC(C)(C)c1ccc(C(=O)Nc2ccc3nc(SCC(=O)N4CCCC4)sc3c2)cc1,·,·,?,5%[59 µM],?,-8%
O=C1NC(=O)C(=Cc2ccsc2)C(=O)N1,-1,?,?,-24%,-9%,?
Cc1cc(SCC(=O)N/N=C/c2ccco2)nc2ccccc12,-32*,5%,?,·,-11%,-2%
CCOc1ccc(Cc2c(O)[nH]c(=O)[nH]c2=O)cc1,-16,20µM*,28µM*,?,-14%,25µM*
O=C(O)Cc1cnc[nH]1,·,50µM*,-22%,9.5µM*!,?,?
CCC(CC)N1CCN(C(=O)Cc2ccccc2)CC1,2,-7%,-6%,11µM*,-6%,-3%
c1ccc(CCCN2CCN(CCOC(c3ccccc3)c3ccccc3)CC2)cc1,0,-17%,?,10µM*,-7%,2%
COC(=O)C[C@]1(C(=O)OC)CN(C#N)N(c2ccc(Cl)cc2)C12c1ccccc1-c1ccccc12,0,8%,14µM*,-9%[59 µM],-20%,?
COc1ccccc1N1CCN(Cc2ccc(SC)cc2)CC1,0,?,·,10µM*,·,·
COc1ccc(-n2c(O)c(/C=C3\C=Nc4ccc(Br)cc43)c(=O)[nH]c2=O)cc1,-2,-19%,·,-15%,·,·
CCOP(=O)(C#Cc1ccccc1)C(O)c1ccc(Br)cc1 (configuration not stated),3,3%,·,2%,5%,7%
FC(F)(F)Oc1ccc(C2NCc3ccccc3-n3cccc32)cc1 (configuration not stated),-1,0%,·,?,·,·
CCCN(CCC)[C@@H]1CCc2c(OC)cccc2[C@@H]1C,0,6%,-8%,15%[59 µM],-6%,-2%
O=c1[nH]c(O)c(N=Nc2cccc(S(=O)(=O)N3CCOCC3)c2)c(=O)[nH]1,3,10%,-6%,0%,-9%,-4%
O=C(O)C(O)(c1ccccc1)C1CCCC1 (configuration not stated),-2,8%,0%,25µM*,1%,7%
Cc1cccc(OCC(=O)N2CCN(Cc3ccncc3)CC2)c1,-4,?,-6%,2.5µM*,-4%,2%
CCc1ccccc1N1C(=O)NC(=O)/C(=C\c2cc(C)n(C)c2C)C1=O,2,3%,-12%,9%[59 µM],11%,1%
COP(=S)(OC)SCN1C(=O)c2ccccc2C1=O,3,35µM*,35µM*,16µM*,-19%,?

# Assay outcomes (PubChem BioAssay)
